The values below come from ChEMBL document CHEMBL1201862, “PubChem BioAssay data set” (2004).

Screen size: about 400,000 compounds; about 2,100 (0.53%) were called active. Another 14% or so got no clear call; they are omitted. No rule for the calls is given here. The list comes from a sample in which actives are over-represented; it also holds similar structures and randomly drawn compounds.

This experiment deals with Ataxin-2 (Homo sapiens) (UniProt Q99700). As to the kind of experiment: qHTS for Inhibitors of ATXN expression. The class given is functional.
Ataxin-2 (Homo sapiens), sequence (Q99700 whole entry): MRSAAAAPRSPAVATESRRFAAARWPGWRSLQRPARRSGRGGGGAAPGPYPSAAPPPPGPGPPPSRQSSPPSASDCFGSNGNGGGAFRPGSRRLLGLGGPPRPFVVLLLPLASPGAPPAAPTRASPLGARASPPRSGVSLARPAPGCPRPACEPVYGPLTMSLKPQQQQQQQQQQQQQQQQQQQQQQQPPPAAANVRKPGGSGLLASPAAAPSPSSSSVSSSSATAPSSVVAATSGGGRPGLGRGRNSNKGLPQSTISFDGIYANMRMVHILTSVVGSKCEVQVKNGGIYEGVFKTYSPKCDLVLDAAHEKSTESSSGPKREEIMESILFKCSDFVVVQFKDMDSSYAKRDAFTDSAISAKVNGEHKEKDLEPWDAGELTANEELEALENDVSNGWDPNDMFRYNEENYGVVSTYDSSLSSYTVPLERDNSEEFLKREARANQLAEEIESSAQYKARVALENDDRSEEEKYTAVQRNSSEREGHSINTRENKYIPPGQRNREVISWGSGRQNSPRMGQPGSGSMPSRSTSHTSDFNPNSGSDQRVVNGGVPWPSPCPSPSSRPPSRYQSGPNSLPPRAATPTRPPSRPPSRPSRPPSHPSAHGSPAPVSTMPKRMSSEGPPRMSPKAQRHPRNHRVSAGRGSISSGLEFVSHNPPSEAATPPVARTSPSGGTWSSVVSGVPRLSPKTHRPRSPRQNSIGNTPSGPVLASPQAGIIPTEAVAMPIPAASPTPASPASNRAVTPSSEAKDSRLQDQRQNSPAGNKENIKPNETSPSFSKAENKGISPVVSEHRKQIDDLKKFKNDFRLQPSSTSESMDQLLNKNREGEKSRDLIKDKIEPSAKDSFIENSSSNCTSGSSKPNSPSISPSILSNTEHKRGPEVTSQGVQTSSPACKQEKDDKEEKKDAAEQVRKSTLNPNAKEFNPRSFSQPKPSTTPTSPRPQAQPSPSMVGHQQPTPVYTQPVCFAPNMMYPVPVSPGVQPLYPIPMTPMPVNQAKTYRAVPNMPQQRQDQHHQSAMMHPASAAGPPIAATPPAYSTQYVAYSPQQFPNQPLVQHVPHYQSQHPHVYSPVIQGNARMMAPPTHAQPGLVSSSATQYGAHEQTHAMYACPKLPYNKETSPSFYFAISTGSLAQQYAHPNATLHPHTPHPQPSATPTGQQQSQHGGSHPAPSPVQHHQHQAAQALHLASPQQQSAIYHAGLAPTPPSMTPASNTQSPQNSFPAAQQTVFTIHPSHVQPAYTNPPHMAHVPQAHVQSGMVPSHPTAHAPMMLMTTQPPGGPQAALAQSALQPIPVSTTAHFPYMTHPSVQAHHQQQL
For `Nc1nc2nc(-c3cccs3)cc(C(F)(F)F)n2n1`, the Potency result was “inactive”.

As to `Nc1c(C(=O)NCCN2CCOCC2)c2nc3ccccc3nc2n1-c1ccccc1`, the Potency entry is “inactive”.

Consider `Cc1cc2cc(C#N)c(NCCN=C(S)NCCCN3CCOCC3)nc2cc1C`, for which the Potency result was “inactive”.

`CN1CCN(C(=O)CN(C2CCCCC2)S(=O)(=O)c2ccccc2)CC1`: the Potency result was “inactive”.

On to `COc1ccc(NC(=O)CSc2nnc3n2CCCCC3)cc1S(=O)(=O)N1CCOCC1`, for which the Potency result is “inactive”.

For the compound `CC(C)OCCCn1c(-c2ccco2)nc2nc3ccccc3nc21`, the Potency result is “inactive”.

For `COc1cccc(OC)c1C(=O)Nc1ccccc1Sc1ccccc1`, the Potency entry was “inactive”.

In the case of `c1ccc(CNc2ncnc3sc4c(c23)CCCC4)nc1`, the Potency result is “inactive”.

For `Cc1ccnc(NC(=O)CCC(=O)N(CC(=O)NC2CCCCC2)C2CCCC2)c1`, the Potency result is “inactive”.

`CCC(=O)c1cc2c(C)cc(=O)oc2c(C)c1OC(C)=O`: the Potency result was “inactive”.

Regarding `COc1cccc(/C=N/NC(=O)c2ccc(=O)n(C)c2)c1O`, the Potency result was “inactive”.

As to `COc1ccccc1-n1c([S-])c(C(=O)Nc2ccccc2C(F)(F)F)[n+]2ccc(C(=O)NCCO)cc12`, the Potency entry is “inactive”.

For `Cc1ccccc1NC(=O)c1ccc2snnc2c1`, the Potency entry was “inactive”.

Consider `CCOC(=O)c1sc(-c2ccc(Cl)cc2)nc1O`, for which the Potency result was “inactive”.

For the compound `COc1c(CC=C(C)C)cc(C2CC(=O)c3c(O)cc(O)cc3O2)cc1CC=C(C)C` (centres undefined), the Potency was 39.8 µM (active).

In the case of `O=C(/C=C/c1ccc(Cl)c([N+](=O)[O-])c1)c1ccc(O)cc1`, the Potency was 28.2 µM (active).

As for `CCOC(=O)c1c(CC(C)C)csc1N`, the Potency result is “inactive”.

In the case of `Cc1cc(C(=O)N/N=C/c2cc(Br)ccc2OC(=O)c2ccccc2Cl)[nH]n1`, the Potency result was “inactive”.

Turning to `CCCn1nc(NC(=O)c2ccco2)c2cc3ccc(C)cc3nc21`, the Potency entry was “inactive”.

As for `O=[N+]([O-])c1ccc(/C=[N+](\[O-])[C@@H]2CCCC[C@@H]2/[N+]([O-])=C/c2ccc([N+](=O)[O-])o2)o1`, the Potency was 42.3 µM (active).

Turning to `CCN(CCn1cccn1)C(=O)CC1C(=O)NCCN1Cc1ccc(F)cc1` (centres undefined), the Potency entry is “inactive”.

On to `COc1ccc(OC)c(NC(=O)CSc2nc3nc(O)cc(O)c3s2)c1`, for which the Potency entry is “inactive”.

On to `CC1CCC(NC(=O)COC(=O)CNC(=O)c2ccc3ccccc3c2)CC1` (centres undefined), for which the Potency result was “inactive”.

Take `OC[C@@H]1[C@@H](c2ccc(Cl)cc2)C(c2ccc(F)cc2)=NN1c1ccccc1`: the Potency entry was “inactive”.

`Nc1c(C(=O)Nc2ccccc2)sc2nc(N3CCOCC3)c3c(c12)CCCC3`: the Potency entry is “inactive”.

For the compound `O=C(CNC(=S)N(CCCN1CCOCC1)Cc1cccs1)NCc1ccccc1`, the Potency entry was “inactive”.

Turning to `O=C(COC(=O)c1c2c(nc3ccccc13)/C(=C/c1ccco1)CC2)NC1CCCC1`, the Potency result is “inactive”.

Take `O=C(c1ccc(Cl)cc1)C(CN1CCCC1)c1ccccc1` (centres undefined): the Potency was 22.4 µM (active).

`COc1ccccc1C(=O)/C=C/c1ccc(N2CCCCC2)c([N+](=O)[O-])c1`: the Potency is 39.8 µM (active).

Consider `CCCC(=O)Nc1nc2c(s1)COc1ccccc1-2`, for which the Potency result was “inactive”.

On to `Clc1ccc(-c2noc(/C=C/c3ccccc3)n2)cc1`, for which the Potency entry is “inactive”.

Consider `O=C(NNC(=O)c1csc(-c2cccs2)n1)c1ccc(Cl)cc1`, for which the Potency was 22.4 µM (active).

Take `CCn1c(COc2cccc(C)c2)nnc1SCC(=O)NC1CCCC1`: the Potency entry is “inactive”.

On to `CCN1CCN(CC(=O)Nc2nc3ccc(C)cc3s2)CC1`, for which the Potency entry was “inactive”.

For the compound `COc1ccc(OC)c(Nc2nc(-c3ccncc3)nc3ccccc23)c1`, the Potency entry was “inactive”.

With `COc1ccc(C(=O)Nc2ccccc2N2CCOCC2)cc1S(=O)(=O)N1CCOCC1`, the Potency result is “inactive”.

On to `Cc1cccn2c(=O)c3cc(C#N)c(=O)n(CCCN4CCOCC4)c3nc12`, for which the Potency entry was “inactive”.

`Nc1c(C(=O)c2ccccc2)sc(Nc2ccc(Cl)c(Cl)c2)c1C(=O)Nc1ccccc1`: the Potency is 28.2 µM (active).

On to `COc1ccccc1OCc1ccc(C(=O)Nc2ccccc2)cc1`, for which the Potency result is “inactive”.

In the case of `CCN1C(=O)c2cccc3c(S(=O)(=O)NC(Cc4ccccc4)C(=O)O)ccc1c23` (centres undefined), the Potency entry is “inactive”.

`O=C(Cn1ncc(Cl)c(Cl)c1=O)N1CCc2ccccc21`: the Potency is 7.52 µM (active).

Take `Cc1ccccc1N(CC(=O)NC(C)(C)C)C(=O)CCC(=O)Nc1nccs1`: the Potency entry was “inactive”.

For the compound `CC1CCN(C(=O)c2cc(Cl)ccc2NC(=O)c2ccco2)CC1`, the Potency result is “inactive”.

In the case of `C=C(C)c1nc(Oc2ccccc2)nc(Oc2ccccc2)n1`, the Potency is 33.6 µM (active).

Take `C=C(C)CNC(=O)c1ccc2nc(Cc3ccc(OC)cc3)oc2c1`: the Potency entry is “inactive”.

As for `O=c1c2c(-c3ccccc3)csc2nc2c3ccccc3c(NCCN3CCOCC3)nn12`, the Potency entry was “inactive”.

On to `O=[N+]([O-])c1cccc(S(=O)(=O)NCC2CC3CCC2C3)c1` (centres undefined), for which the Potency result is “inactive”.

`CC(=O)N/N=C/c1cc(C(C)(C)C)cc(/C=N/NC(C)=O)c1O`: the Potency result was “inactive”.

With `COc1ccc(C(=O)Nc2nc3n(n2)C(c2ccccc2)C=C(c2ccccc2)N3)cc1` (centres undefined), the Potency entry was “inactive”.

As for `CCCCCCn1c(=O)[nH]c2nc3cc(N)c(C)cc3nc2c1=O`, the Potency result is “inactive”.

Turning to `O=C1N=C(Nc2nc3ccccc3[nH]2)c2ccccc21`, the Potency result was “inactive”.

As to `CCN(CC)C(=O)[C@H]1CC(CC(=O)NCC23C[C@H]4C[C@@H](C2)C[C@@H](C3)C4)C(=O)N2CCc3c([nH]c4ccccc34)[C@]12C` (some centres undefined), the Potency was 39.8 µM (active).

On to `COc1cccc(CNc2nc(NCc3cccs3)nc3ccsc23)c1`, for which the Potency is 39.8 µM (active).

Regarding `Cn1c(N)c(C(=O)N/N=C/c2ccccc2)sc1=S`, the Potency result is “inactive”.

Consider `O=C(Nc1nc2n(n1)C(c1ccccc1)C=C(c1ccc(Cl)cc1)N2)c1ccco1` (centres undefined), for which the Potency entry was “inactive”.

On to `Cc1ccc(C)c(N2CCN(C(=O)CCC(=O)Nc3ccc4nc(N5CCCCC5)cc(C)c4c3)CC2)c1`, for which the Potency result was “inactive”.

`CCOC(=O)c1sc2c(c1C)C(c1cccs1)C1=C(O)CCCC1=N2` (centres undefined): the Potency result was “inactive”.

For `Cc1cc(S(=O)(=O)NC(C)C)ccc1OCC(=O)NCc1ccccc1`, the Potency entry was “inactive”.

In the case of `O=C(Nc1cccc(NC(=O)c2cccc([N+](=O)[O-])c2)n1)c1cccc([N+](=O)[O-])c1`, the Potency result is “inactive”.

With `O=C(NC(CC(=O)N1CCN(c2ccccc2)CC1)c1ccccc1)c1ccccc1` (centres undefined), the Potency result was “inactive”.

With `Cn1cc(C(=O)CCl)c2ccccc21`, the Potency is 35.5 µM (active).

As to `CCCn1c(=N)n(CC(=O)c2ccc([N+](=O)[O-])cc2)c2ccccc21`, the Potency entry was “inactive”.

`COc1ccc(-c2onc3ccc(C(C)=O)cc23)cc1`: the Potency entry is “inactive”.

Regarding `O=c1cc(-c2ccccc2)[nH]n1-c1ccc([N+](=O)[O-])cc1`, the Potency is 20 µM (active).

Regarding `O=C(NCc1cccs1)c1cc(C2CC2)on1`, the Potency result was “inactive”.

In the case of `CCOC(=O)c1cc2c(=O)n3ccccc3nc2n(CC(C)C)/c1=N\C(=O)C(C)Oc1ccccc1` (centres undefined), the Potency entry is “inactive”.

Turning to `O=C(/C=C/c1cn(CC(O)CN2CCCCCC2)c2ccccc12)c1ccccc1` (centres undefined), the Potency result was “inactive”.

As to `Cc1[nH]n(-c2ccc(Cl)cc2)c(=O)c1N=Nc1cccnc1`, the Potency result was “inactive”.

In the case of `CCOC(=O)c1c(C)oc2c1c(/C=N/CCO)c(O)c1ccccc12`, the Potency result was “inactive”.

Take `N#Cc1ccc(NC(=O)CSc2nc3nc(O)cc(O)c3s2)cc1`: the Potency entry was “inactive”.

For `Cc1ccc(NC(=O)C2CCN(C(=O)c3ccco3)CC2)cc1`, the Potency entry was “inactive”.

With `O=c1cc(-c2ccccc2)oc2ccc(O)cc12`, the Potency result was “inactive”.

For the compound `COc1ccc(/C=C2\SC(=S)N(CC(=O)NNC(=O)c3ccncc3)C2=O)cc1`, the Potency entry was “inactive”.

Turning to `Cc1ccc(S(=O)(=O)NCCC(=O)Oc2ccc3ccc(=O)oc3c2)cc1`, the Potency result was “inactive”.

For the compound `N#Cc1c(N)n(-c2cccc(C(=O)O)c2)c2nc3ccccc3nc12`, the Potency entry is “inactive”.

As to `CCC(C)[C@@H](NC(=O)OC(C)(C)C)c1nnc(S(=O)(=O)Cc2cccc(C)c2)o1` (some centres undefined), the Potency was 22.4 µM (active).

For the compound `CCN(CC)CCNC(=O)c1cc(-c2ccc(Br)s2)nc2ccccc12`, the Potency is 39.8 µM (active).

On to `CCCOc1ccc(-c2c(=O)n(OCC(=O)OCC)c3ccccc3[n+]2[O-])cc1`, for which the Potency entry is “inactive”.

On to `C=C(C)COc1ccc(-c2n[nH]cc2-c2ccc(OC)c(OC)c2)c(O)c1`, for which the Potency is 44.7 µM (active).

With `CCCn1c(=O)c(C(=O)Nc2ncccc2O)c(O)c2ccccc21`, the Potency result is “inactive”.

Consider `CCCn1c(=N)c(S(=O)(=O)c2ccccc2)cc2c(=O)n3ccccc3nc21`, for which the Potency entry was “inactive”.

For the compound `Cc1ccc(S(=O)(=O)NN2C(=O)c3ccccc3NC2c2ccccc2)cc1` (centres undefined), the Potency was 35.5 µM (active).

`C=CCC[C@H](Cc1ccc(F)cc1)C(=O)OC[C@H](Cc1c[nH]c2ccccc12)NC(=O)[C@@H](CC=C)CC(=O)NCCO`: the Potency was 28.2 µM (active).

Turning to `Cc1ccc(C)c(OCCn2nnc3ccccc32)c1`, the Potency result was “inactive”.

With `O=C(COC(=O)/C=C/c1ccc(S(=O)(=O)N2CCc3ccccc32)cc1)NC1CCS(=O)(=O)C1` (centres undefined), the Potency result was “inactive”.

Turning to `O=C(Nc1ccc(Cl)cc1)c1cnn2c1NC(c1ccccc1)=CC2c1ccccc1` (centres undefined), the Potency result is “inactive”.

As to `COc1ccc(NC(=O)c2oc3ccccc3c2NC(=O)COc2ccccc2OC)c(OC)c1`, the Potency was 35.5 µM (active).

Take `COCCCNCCCCSc1ccc(Cl)cc1`: the Potency entry was “inactive”.

`CC(=O)c1cccc(NC(=O)CC2SC(N/N=C/c3ccccc3)=NC2=O)c1` (centres undefined): the Potency result was “inactive”.

As to `CC(C)Oc1ccc(C(CCNCc2ccc(O)cc2)c2ccccc2)cc1` (centres undefined), the Potency was 39.8 µM (active).

For the compound `Cc1cc(=O)oc2c3c(ccc12)OCN(Cc1ccc(Cl)cc1)C3`, the Potency result is “inactive”.

`O=C1OCCN1C(=O)[C@H]1[C@H](c2ccc(F)cc2)C(c2cccc(Cl)c2)=NN1c1ccccc1`: the Potency result is “inactive”.

For `CNC(=O)c1ccc(-c2sc3nc(N4CCOCC4)c4c(c3c2N)CCCC4)o1`, the Potency entry is “inactive”.

As to `CCS(=O)(=O)c1nc(S(=O)(=O)c2ccc(C)cc2)c(N2CCN(C)CC2)s1`, the Potency result is “inactive”.

Turning to `C/C(=N/NC(=O)c1sc(NS(=O)(=O)c2ccccc2)nc1C)c1sc(N)nc1C`, the Potency result was “inactive”.

Take `COc1ccc(-c2c(C)nn3c(N4CCOCC4)cc(C)nc23)cc1OC`: the Potency result is “inactive”.

Consider `COCCN=C(S)NCCCNc1nc2cc3c(cc2cc1C#N)OCO3`, for which the Potency entry was “inactive”.

Consider `CCOc1ccc2nc(NCCN=C(S)NCCCN(C)C)c(C#N)cc2c1`, for which the Potency result is “inactive”.

For the compound `Cc1cccc(OCCn2c(NC(=O)c3ccco3)nc3ccccc32)c1`, the Potency was 39.8 µM (active).

Regarding `COc1cc(OC)cc(C(=O)NC(C(=O)NCCc2ccccn2)C(C)C)c1` (centres undefined), the Potency entry is “inactive”.

Consider `O=C(C=Cc1ccccn1)c1ccccc1`, for which the Potency is 35.5 µM (active).

As to `COc1ccc2c(c1)/C(=C\c1cccc(/C=C3/C(=O)Nc4ccc(OC)cc43)n1)C(=O)N2`, the Potency was 0.891 µM (active).

Turning to `Cc1cccn2c(=O)c3cc(C#N)c(=O)n(Cc4cccnc4)c3nc12`, the Potency result is “inactive”.

As for `O=C(CCl)N1CCN(S(=O)(=O)c2ccc3ccccc3c2)CC1`, the Potency is 39.8 µM (active).
